{"source": "PubChem BioAssay AID620", "about": "(Sanford-Burnham Center for Chemical Genomics, 2007)", "note": "Among all 87,000 compounds or so, about 360 (0.41%) were called active. Cut-off read from the data, not from the text of the source: active = cytotoxicity above about 50%; inactive = the rest. Only a selection was taken, and actives are over-represented in it overall.", "data": [{"assay": "cytotoxicity in HT1080 fibrosarcoma cells, cell-based, fluorescence readout (AID 620);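 note: cells exposed to compound overnight then 4 h with Alamar Blue; 0% = vehicle DMSO and 100% = killing control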", "conditions": "HT1080 viability, at 10 µM, hits give high values", "values": [{"molecule": "CCN(CC)c1ccc(NC(=O)c2c(OC)cccc2OC)c(C)c1", "cytotoxicity": "-1.4% (inactive)"}, {"molecule": "CCOc1ccccc1NC(=O)N1CCC(c2nc3ccc(C)cc3[nH]2)CC1", "cytotoxicity": "-20.4% (inactive)"}, {"molecule": "Cc1cc(NC(=O)COC(=O)c2cccc(S(=O)(=O)N3CCOCC3)c2)no1", "cytotoxicity": "8.4% (inactive)"}, {"molecule": "CCOc1ccc(OCC)c(NC(=O)CN(C)S(=O)(=O)c2cnc[nH]2)c1", "cytotoxicity": "11.3% (inactive)"}, {"molecule": "CO/N=C\\C(=N\\Nc1ccc(OC)cc1)C(=O)c1ccccc1", "cytotoxicity": "-0.7% (inactive)"}, {"molecule": "CCOC(=O)c1[nH]c2c(c1C)C(=O)CC(c1ccco1)C2", "note": "(centres undefined)", "cytotoxicity": "66% (active)"}, {"molecule": "Cc1nc2ccccc2n1-c1nc(-c2ccco2)cc(C(F)(F)F)n1", "cytotoxicity": "65.2% (active)"}, {"molecule": "O=C1CC(c2ccc3c(c2)OCO3)c2cc3c(cc2N1)OCCO3", "note": "(centres undefined)", "cytotoxicity": "8.1% (inactive)"}, {"molecule": "Cc1cc(C)n(-c2nc3ccccc3nc2N2CCOCC2)n1", "cytotoxicity": "-0.9% (inactive)"}, {"molecule": "O=C(c1cnn2cccnc12)N1CCN(c2ccccc2)CC1", "cytotoxicity": "6.5% (inactive)"}, {"molecule": "Cc1nc2c(sc3nc4c(cc32)COC(C)(C)C4)c(=O)n1CC(=O)NCc1ccco1", "cytotoxicity": "55.6% (active)"}, {"molecule": "Cc1c(C(=O)OCCOC(C)C)[nH]c2c1C(=O)CC(C)(C)C2", "cytotoxicity": "-5.6% (inactive)"}, {"molecule": "COC(=O)C1=[N+]([O-])OC(C(=O)OC)C1c1c[nH]c2ccccc12", "note": "(centres undefined)", "cytotoxicity": "41.5% (inactive)"}, {"molecule": "COc1ccc(C(=O)n2nc(-c3ccco3)nc2N)cc1", "cytotoxicity": "25.6% (inactive)"}, {"molecule": "O=C1NCCCC1C(=O)N1CCN(C(=O)C2CCCNC2=O)CC1", "note": "(centres undefined)", "cytotoxicity": "-7.4% (inactive)"}, {"molecule": "CCN(CC)c1ccc(NC(=O)c2cc(OC)cc(OC)c2)c(C)c1", "cytotoxicity": "59.7% (active)"}, {"molecule": "O=c1c2ccccc2nnn1CSc1nc2ccccc2c(=O)n1Cc1ccco1", "cytotoxicity": "-4.3% (inactive)"}, {"molecule": "O=C(NC1CCCCCC1)C1CCN(C(=O)Cc2ccccc2)CC1", "cytotoxicity": "3.1% (inactive)"}, {"molecule": "C=CC1C(N2CCOCC2)C(C)(C)S1(=O)=O", "note": "(centres undefined)", "cytotoxicity": "0.5% (inactive)"}, {"molecule": "CC(C)(C)NC(=O)Cn1nnnc1-c1nonc1N", "cytotoxicity": "0.2% (inactive)"}, {"molecule": "O=C(Cc1ccc(F)cc1)NCCc1ccccc1", "cytotoxicity": "-6.5% (inactive)"}, {"molecule": "CCOC(=O)N1CCN(C(=O)CSc2nc3ccccc3c(=O)n2-c2ccccc2)CC1", "cytotoxicity": "5.2% (inactive)"}, {"molecule": "CC[C@]1(O)CC2CN(CCc3c([nH]c4ccccc34)[C@@](C(=O)OC)(c3cc4c(cc3OC)N(C=O)[C@H]3[C@@](O)(C(=O)OC)[C@H](OC(C)=O)[C@]5(CC)C=CCN6CC[C@]43[C@@H]65)C2)C1", "note": "(some centres undefined)", "cytotoxicity": "65.8% (active)"}, {"molecule": "Cc1ccc(-c2csc3ncn(/N=C/N(C)C)c(=O)c23)o1", "cytotoxicity": "1.3% (inactive)"}, {"molecule": "CCOC(=O)c1csc(NC(=O)C2CCCCC2)n1", "cytotoxicity": "-6.3% (inactive)"}, {"molecule": "COc1cccc(NC(=O)CC2C(=O)NC3CCCCC3N2C(=O)c2ccc(F)cc2)c1", "note": "(centres undefined)", "cytotoxicity": "-16.2% (inactive)"}, {"molecule": "Cn1cc(Cl)c(C(=O)N/N=C/c2ccc(OS(=O)(=O)c3ccccc3)cc2)n1", "cytotoxicity": "6.3% (inactive)"}, {"molecule": "CC(=O)c1ccc(NC(=O)c2ccn[nH]2)cc1", "cytotoxicity": "-0.3% (inactive)"}, {"molecule": "CCCC[C@@H]1C[C@H]1C(NC(=O)c1ccc(C(F)(F)F)cc1)c1ccc(C(=O)OC)cc1", "note": "(some centres undefined)", "cytotoxicity": "-11.3% (inactive)"}]}]}
